# According to PubChem BioAssay (EPA / NIEHS):
# The source made the active and inactive calls. How the source made its calls: active means hit-call score of the fitted dose curve at least 0.9, where 1 is the maximum; inactive means score below 0.9.
# Key:
# [1] = read-out: TIMP metallopeptidase inhibitor 2 (TIMP2), TIMP2 (gene 7077); assay: BSK_KF3CT_TIMP2: BioMAP Diversity Plus: KF3CT Assay for TIMP metallopeptidase inhibitor 2 (TIMP2) Biomarker Activity (AID 2283071); conditions: primary human keratinocytes with fibroblasts; actives raise or lower the signal
# How it was run: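 Human primary keratinocyte/foreskin fibroblast co-culture dosed with chemical and sampled at 24 h. TIMP-2 levels quantified by ELISA; bidirectional fitting against DMSO negative control as baseline.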
# [2] = read-out: Transforming growth factor beta 1 (TGFb1), TGFB1 (gene 7040); assay: BSK_KF3CT_TGFb1: BioMAP Diversity Plus: KF3CT Assay for Transforming growth factor beta 1 (TGFb1) Biomarker Activity (AID 2283072); conditions: primary human keratinocytes with fibroblasts; actives raise or lower the signal
# How it was run: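 Human keratinocyte plus foreskin fibroblast primary co-culture, dosed with chemical for 24 h. TGF-b1 quantified by ELISA. Activity fitted bidirectionally against DMSO negative control as baseline.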
# [3] = read-out: C-C motif chemokine 2 (Homo sapiens) (UniProt P13500); assay: BSK_KF3CT_MCP1: BioMAP Diversity Plus: KF3CT Assay for Monocyte Chemoattractant Protein 1 (MCP1/CCL2) Biomarker Activity (AID 2283073); conditions: primary human keratinocytes with fibroblasts; actives raise or lower the signal
# How it was run: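 Human keratinocyte–foreskin fibroblast co-culture; MCP-1 measured by ELISA 24 h after dosing. Bidirectional fit vs DMSO; cytotoxicity tracked by SRB total protein in parallel cultures.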
# [4] = read-out: Matrix Metallopeptidase 9 (MMP9), MMP9 (gene 4318); assay: BSK_KF3CT_MMP9: BioMAP Diversity Plus: KF3CT Assay for Matrix Metallopeptidase 9 (MMP9) Biomarker Activity (AID 2283074); conditions: primary human keratinocytes with fibroblasts; actives raise or lower the signal;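 on AC50: MMP9 protein level quantified by ELISA in the co-culture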
# How it was run: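 Keratinocyte plus foreskin fibroblast human primary skin co-culture was dosed with chemical and MMP-9 was quantified by ELISA 24 h later. Bidirectional curve fitting used DMSO as negative control and activity baseline.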
# [5] = read-out: urokinase plasminogen activator (uPA), PLAU (gene 5328); assay: BSK_KF3CT_uPA: BioMAP Diversity Plus: KF3CT Assay for urokinase plasminogen activator (uPA) Biomarker Activity (AID 2283075); conditions: primary human keratinocytes with fibroblasts; actives raise or lower the signal
# How it was run: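 Human keratinocyte plus foreskin fibroblast primary co-culture exposed to chemical for 24 h. uPA levels were quantified by ELISA, and activity was fitted bidirectionally against a DMSO negative-control baseline.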
# CD40, CD40 (gene 958) [6] = assay: BSK_LPS_CD40: BioMAP Diversity Plus: LPS Assay for CD40 Biomarker Activity (AID 2283076); conditions: primary human HUVEC with PBMC; actives raise or lower the signal
# How it was run: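 HUVEC plus PBMC co-culture stimulated with LPS; CD40 quantified by ELISA 24 h after compound dosing. Fitting was bidirectional relative to DMSO. SRB staining of parallel cultures flagged overt cytotoxicity.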
# [7] = read-out: E-selectin (Homo sapiens) (UniProt P16581); assay: BSK_LPS_Eselectin: BioMAP Diversity Plus: LPS Assay for Eselectin Biomarker Activity (AID 2283077); conditions: primary human HUVEC with PBMC; actives raise or lower the signal
# How it was run: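 Human umbilical vein endothelial cells co-cultured with PBMC under LPS stimulation; cell-surface E-selectin measured by ELISA 24 h after dosing. Change in either direction versus DMSO, with SRB total-protein staining in parallel cultures for cytotoxicity.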
# [8] = read-out: Interleukin-8 (IL8), CXCL8 (gene 3576); assay: BSK_LPS_IL8: BioMAP Diversity Plus: LPS Assay for Interleukin-8 (IL8) Biomarker Activity (AID 2283078); conditions: primary human HUVEC with PBMC; actives raise or lower the signal
# How it was run: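 Human umbilical vein endothelial cells co-cultured with PBMC, LPS-stimulated, exposed to compound for 24 h. IL-8 quantified by ELISA; fitted in both directions against DMSO, with SRB total-protein staining of parallel cultures for cytotoxicity.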
# [9] = read-out: Monocyte Chemoattractant Protein-1 (MCP1), CCL2 (gene 6347); assay: BSK_LPS_MCP1: BioMAP Diversity Plus: LPS Assay for Monocyte Chemoattractant Protein-1 (MCP1) Biomarker Activity (AID 2283081); conditions: primary human HUVEC with PBMC; actives raise or lower the signal;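 on AC50: secreted MCP-1 protein quantified by ELISA in culture supernatant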
# How it was run: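 Human umbilical vein endothelial cells co-cultured with PBMC, LPS-stimulated; secreted MCP-1 measured by ELISA 24 h after compound addition. Bidirectional curve fitting against DMSO baseline; SRB total-protein staining in parallel cultures for cytotoxicity.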
# [10] = BSK_LPS_PGE2: BioMAP Diversity Plus: LPS Assay for Prostaglandin E2 (PGE2) Biomarker Activity (AID 2283082); conditions: primary human HUVEC with PBMC; actives raise or lower the signal;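 on AC50: secreted prostaglandin E2 measured by ELISA in LPS-stimulated co-culture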
# How it was run: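 HUVEC plus PBMC co-culture stimulated with LPS; secreted PGE2 quantified by ELISA 24 h after chemical dosing. Activity fitted bidirectionally against DMSO as negative control and baseline; parallel SRB total-protein staining served as cytotoxicity check.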
# [11] = read-out: Macrophage colony-stimulating factor (MCSF), CSF1 (gene 1435); assay: BSK_LPS_MCSF: BioMAP Diversity Plus: LPS Assay for Macrophage colony-stimulating factor (MCSF) Biomarker Activity (AID 2283083); conditions: primary human HUVEC with PBMC; actives raise or lower the signal
# How it was run: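 HUVEC–PBMC co-culture, M-CSF measured by ELISA 24 h after chemical dosing. Fitted in both directions relative to DMSO as negative control; overt cytotoxicity assessed by SRB total-protein staining in parallel cultures.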
# [12] = read-out: Tissue Factor, F3 (gene 2152); assay: BSK_LPS_TissueFactor: BioMAP Diversity Plus: LPS Assay for Tissue Factor Biomarker Activity (AID 2283084); conditions: primary human HUVEC with PBMC; actives raise or lower the signal
# How it was run: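 Human umbilical vein endothelial cells co-cultured with PBMC were dosed with compound. Cell-surface CD142 was measured by ELISA 24 h later. Activity was fitted bidirectionally against DMSO, with SRB total-protein staining in parallel cultures for cytotoxicity.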
# [13] = read-out: Tumor necrosis factor (Homo sapiens) (UniProt P01375); assay: BSK_LPS_TNFa: BioMAP Diversity Plus: LPS Assay for Tumour Necrosis Factor alpha (TNFa) Biomarker Activity (AID 2283085); conditions: primary human HUVEC with PBMC; actives raise or lower the signal
# How it was run: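 Human umbilical vein endothelial cells co-cultured with PBMC were exposed to test chemical and TNFa measured by ELISA 24 h after dosing. Bidirectional curve fitting was done relative to DMSO as negative control and baseline.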
# [14] = read-out: Vascular cell adhesion molecule 1 (VCAM1), VCAM1 (gene 7412); assay: BSK_LPS_VCAM1: BioMAP Diversity Plus: LPS Assay for Vascular cell adhesion molecule 1 (VCAM1) Biomarker Activity (AID 2283086); conditions: primary human HUVEC with PBMC; actives raise or lower the signal
# How it was run: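 Human umbilical vein endothelial cells co-cultured with peripheral blood mononuclear cells under LPS stimulation were exposed to test chemical for 24 h. VCAM-1 levels were then measured by ELISA, with bidirectional curve fitting relative to DMSO as negative control and baseline.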
# CD38, CD38 (gene 952) = assay: BSK_SAg_CD38: BioMAP Diversity Plus: SAg Assay for CD38 Biomarker Activity (AID 2283087); conditions: primary human HUVEC with PBMC; actives raise or lower the signal
# How it was run: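 Fluorescence ELISA of cell-surface CD38 served as the read-out, with either increase or decrease fitted against DMSO controls. Cells were a human umbilical vein endothelium plus PBMC co-culture under SEB/TSST-1 stimulation, measured 24 h after dosing.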
# CD40, CD40 (gene 958) [15] = assay: BSK_SAg_CD40: BioMAP Diversity Plus: SAg Assay for CD40 Biomarker Activity (AID 2283088); conditions: primary human HUVEC with PBMC; actives raise or lower the signal
# How it was run: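 HUVEC plus PBMC co-culture, superantigen-activated, with CD40 read by ELISA 24 h after dosing. Curves fitted in both directions against DMSO. Overt cytotoxicity checked by parallel SRB total-protein staining.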
# CD69, CD69 (gene 969) = assay: BSK_SAg_CD69: BioMAP Diversity Plus: SAg Assay for CD69 Biomarker Activity (AID 2283089); conditions: primary human HUVEC with PBMC; actives raise or lower the signal;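 on AC50: cell surface CD69 protein quantified by ELISA with fluorescence detection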
# How it was run: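 HUVEC co-cultured with PBMC were dosed with chemical, and CD69 was measured by ELISA with fluorescence read-out 24 h later. Bidirectional curve fitting used DMSO as negative control and activity baseline.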
# [16] = read-out: Monocyte Chemoattractant Protein-1 (MCP1), CCL2 (gene 6347); assay: BSK_SAg_MCP1: BioMAP Diversity Plus: SAg Assay for Monocyte Chemoattractant Protein-1 (MCP1) Biomarker Activity (AID 2283090); conditions: primary human HUVEC with PBMC; actives raise or lower the signal
# How it was run: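 MCP-1 levels in the endothelial–PBMC SAg co-culture were quantified by ELISA at 24 h post-dosing; both increases and decreases versus DMSO scored. Cytotoxicity monitored by SRB total protein in parallel cultures.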
# [17] = BSK_LPS_SRB: Viability Assessment in the BioMAP Diversity Plus: LPS Assay (AID 2283079); conditions: primary human HUVEC with PBMC;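 further: total protein by sulforhodamine B absorbance as a cytotoxicity measure; measured one day after compound addition; fitted in both directions against DMSO so loss or gain of signal counts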
# How it was run: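 Co-culture of human umbilical vein endothelial cells and PBMC, read 24 h after dosing. Total protein by 0.1% SRB staining after 10% TCA fixation, absorbance at 560 nm; bidirectional fit against DMSO.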
# [18] = read-out: Interleukin-1 alpha (IL1a), IL1A (gene 3552); assay: BSK_LPS_IL1a: BioMAP Diversity Plus: LPS Assay for Interleukin-1 alpha (IL1a) Biomarker Activity (AID 2283080); conditions: primary human HUVEC with PBMC; actives raise or lower the signal
# How it was run: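 Human umbilical vein endothelial cells co-cultured with PBMC and stimulated with LPS; IL-1a measured by ELISA 24 h after dosing. Bidirectional fitting against DMSO; cytotoxicity checked by SRB staining in parallel cultures.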
# Chain of E-selectin (Homo sapiens) (P16581 whole entry, looked up): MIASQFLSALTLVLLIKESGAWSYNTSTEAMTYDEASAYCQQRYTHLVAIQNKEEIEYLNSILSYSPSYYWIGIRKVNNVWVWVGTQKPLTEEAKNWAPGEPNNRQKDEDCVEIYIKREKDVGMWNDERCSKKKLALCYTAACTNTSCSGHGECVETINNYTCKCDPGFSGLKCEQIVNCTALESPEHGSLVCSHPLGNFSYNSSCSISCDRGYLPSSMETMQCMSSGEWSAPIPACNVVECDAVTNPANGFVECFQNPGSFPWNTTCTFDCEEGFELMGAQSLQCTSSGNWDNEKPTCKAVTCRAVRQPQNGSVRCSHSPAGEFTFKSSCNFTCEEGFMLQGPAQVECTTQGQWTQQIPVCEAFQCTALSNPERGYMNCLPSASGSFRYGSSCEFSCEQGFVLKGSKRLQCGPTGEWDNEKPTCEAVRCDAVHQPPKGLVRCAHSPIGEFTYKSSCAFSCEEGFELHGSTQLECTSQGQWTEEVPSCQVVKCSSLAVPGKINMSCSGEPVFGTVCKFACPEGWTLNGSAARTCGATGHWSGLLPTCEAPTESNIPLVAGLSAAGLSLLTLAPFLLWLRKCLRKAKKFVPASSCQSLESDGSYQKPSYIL
# Chain of Tumor necrosis factor (Homo sapiens) (P01375 whole entry, looked up): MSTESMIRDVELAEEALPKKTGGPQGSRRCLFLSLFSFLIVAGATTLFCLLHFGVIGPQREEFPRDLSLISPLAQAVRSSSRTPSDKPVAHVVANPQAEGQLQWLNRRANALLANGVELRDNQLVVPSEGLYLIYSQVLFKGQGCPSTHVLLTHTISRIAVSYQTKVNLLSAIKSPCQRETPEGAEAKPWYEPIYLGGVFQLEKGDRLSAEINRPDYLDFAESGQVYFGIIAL
smiles,measurement,setting,value
O=[N+]([O-])c1ccc(O)c([N+](=O)[O-])c1,outcome,[1],inactive
same,outcome,[2],inactive
same,outcome,[3],inactive
same,outcome,[4],inactive
same,outcome,[5],inactive
same,outcome,"CD40, CD40 (gene 958) [6]",inactive
same,outcome,[7],inactive
same,outcome,[8],inactive
same,outcome,[9],inactive
same,outcome,[10],inactive
same,outcome,[11],inactive
same,outcome,[12],inactive
same,outcome,[13],inactive
same,outcome,[14],inactive
same,outcome,"CD38, CD38 (gene 952)",inactive
same,outcome,"CD40, CD40 (gene 958) [15]",inactive
same,outcome,"CD69, CD69 (gene 969)",inactive
same,outcome,[16],inactive
O=S(=O)(c1ccc(Cl)cc1)c1ccc(Cl)cc1,outcome,[2],inactive
same,outcome,[3],inactive
same,outcome,[4],inactive
same,outcome,[5],inactive
same,outcome,"CD40, CD40 (gene 958) [6]",inactive
same,outcome,[7],inactive
same,outcome,[8],inactive
same,outcome,[17],inactive
same,outcome,[18],inactive
same,outcome,[9],inactive
same,outcome,[10],inactive
same,outcome,[11],inactive
same,outcome,[12],inactive
same,outcome,[14],inactive
same,outcome,"CD38, CD38 (gene 952)",inactive
same,outcome,"CD40, CD40 (gene 958) [15]",inactive
same,outcome,"CD69, CD69 (gene 969)",inactive
same,outcome,[16],inactive
CCOP(=S)(OCC)SCCS(=O)(=O)CC,outcome,[1],inactive
same,outcome,[2],inactive
same,outcome,[3],inactive
same,outcome,[4],inactive
same,outcome,[5],inactive
same,outcome,"CD40, CD40 (gene 958) [6]",inactive
same,outcome,[7],inactive
same,outcome,[8],inactive
same,outcome,[18],inactive
same,outcome,[9],inactive
same,outcome,[10],inactive
same,outcome,[11],inactive
same,outcome,[12],inactive
same,outcome,[14],inactive
same,outcome,"CD38, CD38 (gene 952)",inactive
same,outcome,"CD40, CD40 (gene 958) [15]",inactive
same,outcome,"CD69, CD69 (gene 969)",inactive
same,outcome,[16],inactive
O=[N+]([O-])c1ccc2c3c(cccc13)CC2,AC50,[1],11.4 µM (active)
same,outcome,[2],inactive
same,outcome,[3],inactive
same,outcome,[4],inactive
same,outcome,[5],inactive
same,outcome,"CD40, CD40 (gene 958) [6]",inactive
same,outcome,[7],inactive
same,outcome,[8],inactive
same,outcome,[9],inactive
same,outcome,[10],inactive
same,outcome,[11],inactive
same,outcome,[12],inactive
same,outcome,[13],inactive
same,outcome,[14],inactive
same,AC50,"CD38, CD38 (gene 952)",20 µM (active)
same,outcome,"CD40, CD40 (gene 958) [15]",inactive
same,outcome,"CD69, CD69 (gene 969)",inactive
same,outcome,[16],inactive
CC1(C)Cc2cccc(O)c2O1,outcome,[1],inactive
same,outcome,[2],inactive
same,outcome,[3],inactive
same,outcome,[4],inactive
same,outcome,[5],inactive
same,outcome,"CD40, CD40 (gene 958) [6]",inactive
same,outcome,[7],inactive
same,outcome,[8],inactive
same,outcome,[17],inactive
same,outcome,[9],inactive
same,AC50,[10],4.31 µM (active)
same,outcome,[11],inactive
same,outcome,[12],inactive
same,outcome,[13],inactive
same,outcome,[14],inactive
same,outcome,"CD38, CD38 (gene 952)",inactive
same,outcome,"CD40, CD40 (gene 958) [15]",inactive
same,outcome,"CD69, CD69 (gene 969)",inactive
same,outcome,[16],inactive
O=C(OC1CCCCC1)c1ccccc1C(=O)OC1CCCCC1,AC50,[1],20.9 µM (active)
same,AC50,[2],2.62 µM (active)
same,outcome,[3],inactive
same,AC50,[4],9.72 µM (active)
same,outcome,[5],inactive
same,AC50,"CD40, CD40 (gene 958) [6]",15.5 µM (active)
same,AC50,[7],20.9 µM (active)
same,AC50,[8],20.9 µM (active)
same,AC50,[17],20.9 µM (active)
same,AC50,[9],27.9 µM (active)
same,outcome,[10],inactive
same,AC50,[11],14.6 µM (active)
same,AC50,[12],20.9 µM (active)
same,AC50,[13],26.5 µM (active)
same,AC50,[14],20.9 µM (active)
same,AC50,"CD38, CD38 (gene 952)",33.3 µM (active)
same,AC50,"CD40, CD40 (gene 958) [15]",20.9 µM (active)
same,AC50,"CD69, CD69 (gene 969)",26.2 µM (active)
same,AC50,[16],27.8 µM (active)
